# Rows were chosen to be rich in hits. Some 12% of all compounds tested hit in one or more screens of this group.
# Sfp PPTase inh – qHTS Assay for Inhibitors of Bacillus subtilis Sfp phosphopantetheinyl transferase (PPTase). Biochemical Sfp PPTase activity, qHTS. Potency, µM, without a hit: largest response in the series, negative = inhibition, actives largely listed as inhibitors. 310,000 tested, 3.5% active. AID 1490, 2009;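 also: the enzyme is Sfp with the accession as filed and its product quenches rhodamine fluorescence; 0% = enzyme reaction without inhibitor and -100% = no enzyme wells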
#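 Compounds were incubated with enzyme (final 15 nM) for 15 min at room temperature before substrate addition started the reaction. Fluorescence at 525 nm excitation, 598 nm emission was recorded immediately and after 30 minutes.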
# BAZ2B inh – qHTS Assay for Inhibitors of BAZ2B. Bromodomain adjacent to zinc finger domain protein 2B (Homo sapiens), Q9UIF8. AlphaScreen BAZ2B-H3K14Ac peptide displacement. Potency, µM (top dose mostly 114 µM), for inactives: at the highest dose activity change, negative = inhibition, most hits filed as inhibitors. 360,000 tested, 4.4% active. AID 504333, 2011; also: % is scaled to controls: 0 for no effect and ±100 for the full control effect; nearly all actives have a fitted effect of over 60% in size
#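 BAZ2B 50 nM plus b-H3(5-23)K14Ac 50 nM, PBS pH 7.4/0.01% Tween-20, 30 min RT; compound added (max 110 uM), 30 min RT; streptavidin donor/Ni-chelate acceptor beads 10 ug/mL final, 20 min dark; AlphaScreen read.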
# JMJD2A Tudor inh – qHTS Assay for Inhibitors of JMJD2A-Tudor Domain | AlphaScreen JMJD2A-Tudor / H3K4me3 peptide binding | Potency, µM (top dose mostly 114 µM), for inactives: top-dose activity change, negative = inhibition, actives largely listed as inhibitors | 390,000 tested, 4.4% active; also: % is scaled to controls: 0 for no effect and ±100 for the full control effect; nearly all actives have a fitted effect of over 50% in size
# HP1b binding inh – HTS for Inhibitors of HP1-beta Chromodomain Interactions with Methylated Histone Tails; Chromobox protein homolog 1 (Homo sapiens), P83916; AlphaScreen HP1-beta / biotin-H3K9me3 peptide binding; Potency, µM (top dose mostly 114 µM), for inactives: at the highest dose activity change, negative = inhibition, actives largely listed as inhibitors; 390,000 tested, 0.56% active; AID 540317, 2011; also: nearly all actives have a fitted effect of over 70% in size
#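 HP1-beta protein (50 nM final) preincubated 30 min at room temperature with biotinylated H3(1-18)K9me3 peptide (50 nM) in PBS pH 7.4, 0.01% Tween-20, then compound added for 30 min. AlphaScreen streptavidin donor/nickel chelate acceptor beads (10 ug/mL final), 30 min dark, luminescence read.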
# G9a inh – qHTS Assay for Inhibitors of Histone Lysine Methyltransferase G9a; AID 504332, 2011; Potency, µM (titrated, usually from 102 µM), inactives show top-dose activity, negative = inhibition, actives largely listed as inhibitors; 350,000 tested, 8.8% active; G9a H3K9 monomethylation, AlphaScreen, 2 h; also: % is scaled to controls: 0 for no effect and ±100 for the full control effect; nearly all actives have a fitted effect of over 75% in size
#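 AlphaScreen read-out: biotin-H3K9 peptide (500 nM) methylation by 20 nM enzyme with 20 uM SAM, 2 h at room temperature after 15 min compound preincubation; anti-monomethyl H3K9 antibody plus donor/acceptor beads, 10 min dark.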
# L3MBTL1 block – qHTS Assay for the Inhibitors of L3MBTL1; AlphaScreen L3MBTL1–H3K9me1 peptide binding; Potency, µM (titrated, usually from 57.1 µM), inactives show top-dose activity, negative = inhibition, most hits filed as inhibitors; 230,000 tested, 0.66% active; AID 485360, 2010; also: % is scaled to controls: 0 for no effect and ±100 for the full control effect; nearly all actives have a fitted effect of over 60% in size
# Target sequence (Q9Y468 whole entry, looked up): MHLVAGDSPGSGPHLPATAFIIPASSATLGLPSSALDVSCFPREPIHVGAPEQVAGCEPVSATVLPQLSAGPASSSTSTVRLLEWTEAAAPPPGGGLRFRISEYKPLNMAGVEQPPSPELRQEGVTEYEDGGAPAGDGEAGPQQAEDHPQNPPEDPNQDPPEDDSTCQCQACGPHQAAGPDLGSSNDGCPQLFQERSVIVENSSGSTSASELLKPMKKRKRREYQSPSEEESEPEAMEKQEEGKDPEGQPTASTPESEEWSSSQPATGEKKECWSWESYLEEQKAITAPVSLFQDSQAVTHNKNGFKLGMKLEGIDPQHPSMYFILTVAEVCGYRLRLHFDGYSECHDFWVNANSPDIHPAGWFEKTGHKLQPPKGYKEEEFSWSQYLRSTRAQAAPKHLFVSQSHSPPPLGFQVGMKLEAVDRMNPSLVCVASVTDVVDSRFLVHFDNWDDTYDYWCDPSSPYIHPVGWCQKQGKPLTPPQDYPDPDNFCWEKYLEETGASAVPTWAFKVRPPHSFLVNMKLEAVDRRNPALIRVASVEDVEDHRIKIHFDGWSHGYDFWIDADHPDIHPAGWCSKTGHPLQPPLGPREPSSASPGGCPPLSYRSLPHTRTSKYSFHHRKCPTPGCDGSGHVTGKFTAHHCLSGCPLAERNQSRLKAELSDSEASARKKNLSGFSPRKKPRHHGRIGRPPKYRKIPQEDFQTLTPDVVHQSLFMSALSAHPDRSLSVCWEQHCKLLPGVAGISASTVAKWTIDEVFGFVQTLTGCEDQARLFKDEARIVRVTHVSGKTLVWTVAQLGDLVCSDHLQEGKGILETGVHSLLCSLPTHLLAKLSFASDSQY
#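 Displacement of a biotinylated histone H3(1-15) peptide monomethylated at Lys9 (75 nM) from L3MBTL1 (50 nM) was measured by AlphaScreen after a 30 min room-temperature compound incubation; cefsulodin titration served as intraplate control.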
# * hit, by the source's call; ? = inconclusive; · = no result shown; [ ] = another dose, or the depositor's remark. Calls follow the shape of the dose curve; as a rule, active = well fitted curve in the direction sought with a large enough effect; inconclusive = small, poorly fitted or top-dose-only effect, or another doubt; inactive = no such curve, though single readings can be large; an effect the other way counts as inactive or inconclusive. Potency is read from the fitted curve at half-maximal effect.
SMILES,Sfp PPTase inh,BAZ2B inh,JMJD2A Tudor inh,HP1b binding inh,G9a inh,L3MBTL1 block
O=C(O)c1n[nH]c2c1CCCC2,-15%,56µM*,25µM*,9%,-27%[12.7 µM],·
Cc1ccc(NC(=O)CSc2nnc(-c3cccnc3)o2)c(C)c1,·,3%,-14%,33%,45µM*,-4%
Cc1ccccc1OCC(=O)N1CCC(c2nc3ccccc3s2)CC1,·,0%,-5%,35%,3%[59 µM],·
O=[N+]([O-])c1ccc(C[n+]2ccc(Cc3ccccc3)cc2)cc1,-15%,-27%,-8%,32%,13µM*,·
COc1ccccc1NC(=O)C(=O)c1cn(CC(=O)N2CCOCC2)c2ccccc12,22%,-20%,-20%,0%[57 µM],30%,·
O=C(NCCCl)Nc1cccc(Br)c1,0%,-2%,-20%,22%,·,8%
CCOc1ccc(CC(=O)Nc2nnc3n2CCS3)cc1,·,11%,56µM*,-2%[57 µM],29%[59 µM],·
COC(=O)c1[nH]nc2c1C(=O)N(Cc1ccccc1)C2=O,23%,-7%,12%,59%,-12%[2.33 µM],1%
COc1ccc2c(c1)OC1(O)COc3cc(OC)c(OC)cc3C1=C2 (stereo not given),-4%,·,·,·,·,·
CC(Oc1ccccc1)C(=O)Nc1nc(-c2ccccn2)cs1 (stereo not given),·,40µM*,20µM*,16%,50µM*,?
CCOC(=O)C1CCN(C(=O)CC(C)S(=O)(=O)c2ccc3c(c2)NC(=O)CO3)CC1 (stereo not given),9%,-3%,-13%,32%,71µM*,·
CCN(CC)c1ccc(/C=N/N=C(N)N)c(O)c1,6%,-38%,?,0%,-50%,-6%
COC(=O)c1c(NC(=O)COc2ccc(OC)cc2)sc2c1CCC(C)C2 (stereo not given),·,0%,-5%,36%,-24%[59 µM],·
Cc1ccc(C(=O)Sc2cccccc2=O)cc1,50µM*,40µM*,-29%,?,10µM*,·
CCC(=O)N1CCc2cc(Br)cc(S(=O)(=O)N3CCCC(C(=O)Nc4cccc(F)c4)C3)c21 (stereo not given),·,-9%,-14%,46%,-46%[59 µM],·
NC(=O)CN1CCN(c2nc(-c3ccc(F)cc3)cs2)CC1,4%,-5%,-10%[11.4 µM],-30%,1%,-5%
COc1ccc(/C=C2\Oc3cc(OCC(N)=O)ccc3C2=O)cc1OC,15%,2%,-12%,37%,-9%,·
O=C1CS/C(=N\N=C\c2ccco2)N1c1ccccc1,-6%,50µM*,?,2%,?,-26%
Cc1ccc2nc(Cc3ccc(N)cc3)[nH]c2c1,4%,56µM*,-33%,18%,2%[0.501 µM],3%
COc1cc(NC(=O)COc2ccccc2[N+](=O)[O-])ccc1NC(=O)c1cccs1,16µM*,-21%,-10%,0%,·,-11%
Cc1cc2c(s1)c1cnn(Cc3cccc(Cn4ncc5c6sc(C)cc6n(C)c5c4=O)c3F)c(=O)c1n2C,·,·,-21%,·,·,·
CN(C)c1ccc(NC(=O)CSc2nc(N)c(C(=O)Nc3ccc(N(C)C)cc3)s2)cc1,-8%,20µM*,?,?,?,?
CN(C)S(=O)(=O)c1cccc(NC(=O)c2ccc(NS(=O)(=O)c3cccs3)cc2)c1,·,·,-15%,24%,·,2%
COc1ccc(CNC(=O)C2CC(=O)N(C3CCCC3)C2)cc1 (stereo not given),6%,-2%,-1%,28%,·,·
COCCNC(=O)/C(C#N)=C/C=C/c1ccccc1[N+](=O)[O-],15%,-26%,-22%,15%,12%,-5%
SMILES,Sfp PPTase inh,BAZ2B inh,JMJD2A Tudor inh,HP1b binding inh,G9a inh,L3MBTL1 block
COc1ccc(N2CCN(C(=S)NCCc3ccccc3)CC2)cc1,·,·,-15%[11.4 µM],-23%,·,·
CCN1CCN(c2ccc(S(=O)(=O)N3CCCCC3)cc2NC(=O)COc2cc(C)ccc2Cl)CC1,·,79µM*,?,-27%,10µM*,-18%
Cc1sc2nc(SCC(=O)N3CCOCC3)[nH]c(=O)c2c1-c1ccccc1,-17%,-18%,-17%,12%,45µM*,·
COc1cccc(/C=N/NC(=O)COc2cccc3cccnc23)c1O,20%,-16%,-16%,50%,0%,9%
CCCCN(CCCNC(=O)c1cc(Nc2ccc(OC)c(OC)c2)nc2ccccc12)Cc1ccccc1,·,·,28µM*,?,11µM*,·
COc1ccc2c(c1)C1C=CCC1C(c1cc3c(cc1Br)OCO3)N2 (stereo not given),-21%,35µM*,22µM*,-44%,40µM*,?
O=c1cc(CN2CCOCC2)c2ccc(O)c(O)c2o1,45µM*,-9%,?,42%,7.9µM*,·
COc1cccc(-n2ccn(CC(=O)Nc3ccccc3F)c(=O)c2=O)c1,·,0%,-5%,19%,-22%[59 µM],·
CCOC(=O)Cc1csc(NC(=O)Cc2ccc(Cl)cc2)n1,7%,-1%,-5%,-1%,27%,-7%
COc1ccccc1NC(=O)c1ccccc1NS(=O)(=O)c1cccs1,7%,-19%,-1%,42%,50µM*,9%
Cc1n(CC(O)COCc2ccccc2)c2ccccc2[n+]1C (stereo not given),4%,56µM*,-8%,24%,17%[59 µM],5%
Cc1ccc2nc3sc(C(=O)NCc4ccco4)c(N)c3cc2c1,4%,-30%,-21%,45%,1.6µM*,-1%
Nc1c(-c2nc(-c3ccccc3Cl)no2)nnn1-c1ccccc1F,·,1%,-13%,24%,-9%[59 µM],·
COc1ccccc1N1CCN(C(=O)c2cc(-c3ccc(F)cc3)[nH]c2C)CC1,0%,?,56µM*,?,50µM*,·
CCOC(=O)C1=NNC(C(=O)c2ccccc2)C1c1ccc(Cl)cc1 (stereo not given),-2%,-9%,-11%,-3%,·,·
CN(C)CCNC(=O)c1cc2c(s1)-c1ccc(Cl)cc1SC2,-21%,-1%,-11%,27%,?,·
